Active and inactive are the calls of the source.

Experiment [1] is described as follows: optical density shifts of acrAB sulA E. coli – strain DRC41, OD650, 48 h, E. coli filamentation inducer project, primary screen (AID 1152).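 Note: E. coli MC1000 strain DRC41 lacking acrAB efflux pump and sulA.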 As to conditions: higher = more signal, called active from +8 up or from −8 down.
Experiment [2] is described as follows: probe aLefty1 binding on compound microarray – biochemical, small-molecule microarray, 635/667 nm fluorescence, primary screen (AID 1153).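 Note: score merges spot fluorescence with signal-to-noise ratio from the scanned slide images.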 As to conditions: higher = more signal.
A short description of experiment [3]: plasmodial surface anion channel blockers, osmotic lysis – cell-based, P. falciparum Indochina, OD700, 1 h, primary screen (AID 1154). As to conditions: P. falciparum Indochina infected RBC osmotic lysis, higher = more signal, called active from +8 up or from −8 down.
The nature of experiment [4]: plasmodial surface anion channel blockers, osmotic lysis – cell-based, P. falciparum Indochina, OD700, 2 h, primary screen (AID 1155).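 Note: lysis reports solute entry through the parasite surface anion channel PSAC.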 As to conditions: P. falciparum Indochina infected erythrocytes, higher = more signal, called active from +8 up or from −8 down.
Experiment [5] can be described thus: changes in parasitized red cell lysis, either direction – P. falciparum Indochina, OD700, 3 h, PSAC antagonist project, primary screen (AID 1156). As to conditions: P. falciparum-infected erythrocytes, osmotic lysis, higher = more signal, called active from +8 up or from −8 down.
Experiment [6] can be described thus: plasmodial surface anion channel blockers, osmotic lysis – cell-based, P. falciparum Indochina, OD700, 18 h, primary screen (AID 1157). As to conditions: P. falciparum Indochina infected erythrocytes, osmotic lysis OD700, 18 h; higher = more signal, called active from +8 up or from −8 down.
Experiment [7] can be described thus: S6 kinase pathway phospho-S6 level changes – cell-based, A549, cytoblot, luminescence, serum-stimulated, primary screen (AID 1158).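 Note: serum-stimulated A549 lung adenocarcinoma cells; signal is phosphorylated S6 detected by cytoblot immunostaining with HRP secondary.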 As to conditions: 5 h, higher = more signal.
Experiment [8] deals with NADPH oxidase 2 (Homo sapiens) (UniProt P04839). Nature of the experiment: compounds shifting NOX2 Amplex Red fluorescence – cell-based, HEK293-NOX2, PMA-stimulated, NOX inhibitor project, primary screen (AID 1159). Note: test concentration not given here. As to conditions: 45 min, higher = more signal, called active from +8 up or from −8 down.
Experiment [9] has as its target NADPH oxidase 4 (Homo sapiens) (UniProt Q9NPH5). The experiment can be described thus: compounds shifting NOX4 Amplex Red fluorescence – cell-based, HEK293-NOX4, tetracycline-induced, NOX inhibitor project, primary screen (AID 1160). As to conditions: HEK293-NOX4, Amplex Red H2O2 fluorescence, 45 min; higher = more signal, called active from +8 up or from −8 down.
Experiment [10] addresses NADPH oxidase 5 (Homo sapiens) (UniProt Q96PH1). Nature of the experiment: compounds shifting NOX5 Amplex Red fluorescence – cell-based, HEK293-NOX5, NOX inhibitor project, primary screen (AID 1161). As to conditions: HEK293-NOX5, ionomycin, 45 min, higher = more signal.
Experiment [11] is described as follows: compound effects on lung adenocarcinoma cell viability – A549, calcein-AM fluorescence, 48 h, basal, profiling panel (AID 1162). Note: test concentration not given here. As to conditions: higher = more signal.
Experiment [12] in a line: compound effects on differentiated 3T3-L1 adipocyte viability – cell-based, 3T3-L1 adipocytes, calcein-AM fluorescence, 48 h, basal, profiling panel (AID 1163). Note: test concentration not given here. As to conditions: 3T3-L1 adipocytes viability, higher = more signal.
The nature of experiment [13]: compound effects on hepatocellular carcinoma cell viability – HepG2, calcein-AM fluorescence, 48 h, basal, profiling panel (AID 1164). Note: test concentration not given here. As to conditions: higher = more signal.
A short description of experiment [14]: compound effects on multiple myeloma cell viability – MM1S, calcein-AM fluorescence, 48 h, basal, profiling panel (AID 1165). Note: test concentration not given here. As to conditions: higher = more signal.
A short description of experiment [15]: calcein-AM signal in unstimulated myeloma cells – cell-based, calcein-AM fluorescence, 48 h, PK04 Diversity Set, profiling panel (AID 1166).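 Note: cells grown under basal conditions without added stimulus; test concentration not given here.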 As to conditions: RPMI8226 myeloma viability, higher = more signal.
A short description of experiment [16]: JC-1 mitochondrial signal, unstimulated HepG2 cells – cell-based, JC-1 fluorescence, 24 h, 100 nL compound, profiling panel (AID 1167). Note: test concentration not given here. As to conditions: HepG2 mitochondrial potential, higher = more signal.
A short description of experiment [17]: JC-1 mitochondrial signal, unstimulated adipocytes – cell-based, JC-1 fluorescence, 3T3-L1 adipocytes, 24 h, 100 nL compound, profiling panel (AID 1168). Note: test concentration not given here. As to conditions: JC-1 mitochondrial fluorescence, higher = more signal, called active from +8 up or from −8 down.
Experiment [18] is described as follows: JC-1 mitochondrial signal, unstimulated myeloma cells – cell-based, JC-1 fluorescence, RPMI8226, 24 h, 100 nL compound, profiling panel (AID 1169). Note: test concentration not given here. As to conditions: JC-1 mitochondrial potential fluorescence, higher = more signal.
Experiment [19] is described as follows: JC-1 mitochondrial signal, unstimulated MM1S myeloma – cell-based, JC-1 fluorescence, 24 h, 100 nL compound, profiling panel (AID 1170). Note: test concentration not given here. As to conditions: MM1S mitochondrial potential, higher = more signal.
A short description of experiment [20]: resazurin metabolic signal in A549 cells – cell-based, resazurin fluorescence, 24 h, PK04 Diversity Set, profiling panel (AID 1171). Note: test concentration not given here. As to conditions: A549 viability, higher = more signal, called active from +8 up or from −8 down. (In general: The colour change of resazurin is a common sign of viable cells or microbes.)

NADPH oxidase 5 (Homo sapiens), sequence (Q96PH1 whole entry, looked up): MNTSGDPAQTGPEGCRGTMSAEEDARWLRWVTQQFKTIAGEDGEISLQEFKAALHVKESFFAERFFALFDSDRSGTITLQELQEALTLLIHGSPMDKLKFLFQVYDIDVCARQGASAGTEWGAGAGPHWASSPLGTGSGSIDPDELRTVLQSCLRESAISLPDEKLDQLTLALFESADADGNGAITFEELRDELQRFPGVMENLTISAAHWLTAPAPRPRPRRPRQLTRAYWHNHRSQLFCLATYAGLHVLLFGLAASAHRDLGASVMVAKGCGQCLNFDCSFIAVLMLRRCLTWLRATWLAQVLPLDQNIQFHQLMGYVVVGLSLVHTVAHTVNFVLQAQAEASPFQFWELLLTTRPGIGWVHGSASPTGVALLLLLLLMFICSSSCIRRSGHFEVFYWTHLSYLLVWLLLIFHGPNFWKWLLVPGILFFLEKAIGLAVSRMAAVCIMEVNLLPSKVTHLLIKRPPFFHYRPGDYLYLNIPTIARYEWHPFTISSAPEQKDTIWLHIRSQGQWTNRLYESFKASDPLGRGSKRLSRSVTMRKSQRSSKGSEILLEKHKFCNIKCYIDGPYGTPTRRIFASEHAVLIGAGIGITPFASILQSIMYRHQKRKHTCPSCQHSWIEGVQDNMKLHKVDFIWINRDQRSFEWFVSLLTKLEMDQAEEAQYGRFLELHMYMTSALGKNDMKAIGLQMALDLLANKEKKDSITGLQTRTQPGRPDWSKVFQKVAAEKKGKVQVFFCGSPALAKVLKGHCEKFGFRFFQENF
NADPH oxidase 4 (Homo sapiens), sequence (Q9NPH5 whole entry, looked up): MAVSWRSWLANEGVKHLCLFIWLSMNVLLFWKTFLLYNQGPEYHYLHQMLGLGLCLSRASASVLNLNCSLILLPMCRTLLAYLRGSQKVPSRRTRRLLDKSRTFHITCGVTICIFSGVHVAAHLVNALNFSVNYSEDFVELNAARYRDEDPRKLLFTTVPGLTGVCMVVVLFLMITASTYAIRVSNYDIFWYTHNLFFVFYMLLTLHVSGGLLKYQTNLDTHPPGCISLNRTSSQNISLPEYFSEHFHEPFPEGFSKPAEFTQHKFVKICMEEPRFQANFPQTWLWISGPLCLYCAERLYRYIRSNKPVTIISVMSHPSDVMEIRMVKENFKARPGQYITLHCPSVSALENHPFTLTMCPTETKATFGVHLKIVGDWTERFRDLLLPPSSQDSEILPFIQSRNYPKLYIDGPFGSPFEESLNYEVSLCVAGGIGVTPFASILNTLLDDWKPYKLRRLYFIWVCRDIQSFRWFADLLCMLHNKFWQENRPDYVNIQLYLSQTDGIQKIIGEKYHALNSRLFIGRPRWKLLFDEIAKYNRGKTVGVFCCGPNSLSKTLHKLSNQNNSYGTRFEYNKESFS
NADPH oxidase 2 (Homo sapiens), sequence (P04839 whole entry, looked up): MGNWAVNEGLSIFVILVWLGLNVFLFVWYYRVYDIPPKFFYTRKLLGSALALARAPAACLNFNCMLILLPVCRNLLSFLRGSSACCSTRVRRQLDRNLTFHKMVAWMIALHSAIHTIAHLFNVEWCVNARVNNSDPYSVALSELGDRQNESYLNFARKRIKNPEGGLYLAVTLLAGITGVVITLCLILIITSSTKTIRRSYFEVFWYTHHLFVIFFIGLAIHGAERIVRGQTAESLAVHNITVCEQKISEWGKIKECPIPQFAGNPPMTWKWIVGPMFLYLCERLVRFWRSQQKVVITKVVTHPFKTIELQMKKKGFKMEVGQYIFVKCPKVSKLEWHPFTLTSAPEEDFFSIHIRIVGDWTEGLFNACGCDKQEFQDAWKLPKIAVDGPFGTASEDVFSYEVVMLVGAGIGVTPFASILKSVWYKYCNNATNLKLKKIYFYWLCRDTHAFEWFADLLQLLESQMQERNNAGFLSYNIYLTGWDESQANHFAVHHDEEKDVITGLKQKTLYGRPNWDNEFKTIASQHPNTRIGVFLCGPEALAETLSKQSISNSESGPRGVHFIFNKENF

As to `COc1ccc(CCNC(=O)[C@@H]2c3ccccc3C(=O)N(c3ccc(C)cn3)[C@H]2c2ccc(CO)cc2)cc1`, the z-score in experiment [1] was 0.119 (inactive); in [3], 2.45 (inactive); in experiment [4], 0.478 (inactive); in experiment [5], 0.414 (inactive); in experiment [6], 0.401 (inactive); in [7], -0.0568. Besides, the z-score in experiment [8] was 0.0857 (inactive); in [9], -0.882 (inactive); in experiment [10], -2.5; in [11], -0.174; in experiment [12] it was 0.821; in experiment [13], -0.513. The z-score in experiment [14] was -0.243; in experiment [15], -0.194; in experiment [16], -0.814; in [17], -0.195 (inactive); in experiment [18], 0.671; in experiment [19], 0.634. For the same compound, in experiment [20], the z-score was 0.689 (inactive). The compound also returned a composite z-score in experiment [2] of -0.06.

Take `CCOC(=O)[C@H](Cc1ccccc1)NC(=O)CCC1CC(OC(=O)NCc2ccc3c(c2)OCO3)CC2(CCCC(COC(=O)NCc3ccccc3)O2)O1` (stereo not given in full): the z-score was 0.0722 (inactive) in [1]; 0.0765 (inactive) in [3]; 0.979 (inactive) in experiment [4]; -1.37 (inactive) in experiment [5]; 0.565 (inactive) in experiment [6]; -0.0074 in [7]. Further, the z-score in experiment [8] was -0.988 (inactive); in [9], 0.852 (inactive); in experiment [10] it was 0.562; in experiment [11], -0.195; in experiment [12] it was -0.64; in experiment [13], 0.607. For the same compound, the z-score in [14] is 0.84; in [15], 0.709; in experiment [16], 2.27; in [17], 0.392 (inactive); in [18], 0.0886; in experiment [19], -0.997. The z-score in [20] was 0.98 (inactive). For the same compound, the composite z-score in [2] was -0.101.

Turning to `CCOC(=O)NN=C1C[C@@H](O)[C@@H](O)[C@@H]2[C@@H]3C(=O)N(C[C@@H]4CCCO4)C(=O)[C@@H]3CC[C@@H]12`, the z-score was 1.2 (inactive) in [1]; 0.564 (inactive) in experiment [3]; -0.243 (inactive) in [4]; 0.406 (inactive) in [5]; -0.0631 (inactive) in [6]; -0.0861 in experiment [7]. For the same compound, the z-score is -0.543 (inactive) in experiment [8]; 0.111 (inactive) in [9]; 0.354 in experiment [10]; 0.0693 in [11]; -0.637 in experiment [12]; 0.473 in experiment [13]. The z-score in [14] was 0.157; in experiment [15] it was 0.549; in experiment [16], 1.06; in experiment [17], 0.491 (inactive); in experiment [18], 0.248; in experiment [19], -0.895. For the same compound, the z-score in [20] was -0.175 (inactive). This compound had a composite z-score in experiment [2] of -0.245.

In the case of `O=C1CCCC=C1C(O)CCOCc1ccccc1` (stereo not given), the z-score is -1.7 (inactive) in [1]; 0.427 (inactive) in experiment [3]; -0.127 (inactive) in experiment [4]; 0.452 (inactive) in experiment [5]; -0.118 (inactive) in experiment [6]; -0.235 in experiment [7]. The z-score in [8] is 1.18 (inactive); in experiment [9], 0.45 (inactive); in [10] it was -0.00615; in experiment [11] it was -0.43; in experiment [12] it was 0.0411; in [13], -0.457. Further, the z-score in [14] is -1.42; in experiment [15] it was 0.452; in experiment [16], -0.667; in experiment [17], 0.0503 (inactive); in experiment [18], 0.215; in experiment [19], 0.527. In addition, the z-score in experiment [20] was -0.323 (inactive). The compound also gave a composite z-score in experiment [2] of -0.342.

For `C=CC[C@@H]1C=C[C@H](ON=C2c3cc(OC)ccc3O[C@H](c3cccc(OC)c3)[C@H]2O)[C@@H](CO)O1`, the z-score in experiment [1] was 0.97 (inactive); in experiment [3], 2.12 (inactive); in [4], 0.637 (inactive); in experiment [5], 0.562 (inactive); in experiment [6], 0.49 (inactive); in [7], -0.171. For the same compound, the z-score in experiment [8] was -0.334 (inactive); in [9] it was 0.593 (inactive); in experiment [10], 0.021; in [11], 0.27; in experiment [12], -0.855; in experiment [13], 0.925. Moreover, the z-score is 0.334 in [14]; -0.0859 in experiment [15]; -1.45 in [16]; 0.704 (inactive) in experiment [17]; -0.148 in [18]; -1.12 in [19]. For the same compound, the z-score in experiment [20] is -1.25 (inactive). In [2], this compound gave a composite z-score of -0.0011.

Values taken from PubChem BioAssay.
